# PubChem BioAssay AID588413 (Sanford-Burnham Center for Chemical Genomics, 2011)
# In all, about 340,000 compounds went through this assay and about 2,500 (0.74%) were called active. The list comes from a sample in which actives are over-represented; it also holds similar structures and randomly drawn compounds. Values without a mark were called inactive.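 Rule for the calls: active = inhibition above about 55% (limit read from the data); inactive = the rest.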
# Assay: Gli-Sufu pathway antagonists, primary screen, luciferase luminescence, Sufu-KO-LIGHT cells, uHTS (AID 588413);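 note: 0% = DMSO-treated cells and 100% = wells with medium but no cells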
# Details: Sufu-KO-LIGHT fibroblasts, Gli luciferase reporter luminescence; at 5 µM; stronger effect = higher value
row,Compound,inhibition
1,Cc1cc(C)c2nc(N3CCC(C(=O)NCCN4CCOCC4)CC3)sc2c1,42.9%
2,Cc1ccc(S(=O)(=O)N2CCN(C(=O)c3ccc(-n4cncn4)c([N+](=O)[O-])c3)CC2)cc1,1.3%
3,CC(C)=CCCC1(C)C=Cc2c(ccc3c2[nH]c2cc(O)c(C)cc23)O1 (configuration not stated),-3.46%
4,Cc1ccccc1N1CCN(CC(=O)NCc2ccc(Cl)cc2)CC1,6.04%
5,O=C(Cn1cnc2c(nnn2-c2ccccc2)c1=O)N1CCC(Cc2ccccc2)CC1,-4.74%
6,CCOC(=O)c1c(C)nn(-c2ncccc2NC(=O)CCC(=O)O)c1C,1.77%
7,COc1ccc(Nc2ncnc3ccc(Br)cc23)c(OC)c1,26.3%
8,CCOc1ccc(NC(=O)c2ccc(NC(=O)CN3C(=O)C(=O)N(CC(C)C)C3=O)cc2)cc1,-34.9%
9,CCc1ccc(-n2c(SCc3cc(=O)n4cc(Br)ccc4n3)nc3[nH]ncc3c2=O)cc1,5.99%
10,CCOc1ccc(NC(=O)N(CC(C)C)CC(C)C)cc1,-3.25%
11,CN(CC(=O)Nc1cccc(F)c1)C(=O)C1=COCCO1,-13.3%
12,N#CC(C#N)=CN=c1ccn(Cc2ccc(Cl)cc2Cl)cc1,57.1% (active)
13,CCn1c(NCCc2ccc(OC)c(OC)c2)nc2c1c(=O)n(C)c(=O)n2C,11.3%
14,Nc1ccc(N=Nc2ccccc2Cl)c(N)n1,-22.2%
15,O=C(CC(O)(C(F)(F)F)C(F)(F)F)Nc1ccc(Cl)c(Cl)c1,78.9% (active)
16,Cc1nnc(N/N=C/c2ccccn2)[nH]c1=O,62.7% (active)
17,C[C@@H]1CN([C@@H](C)CO)C(=O)c2cc(NC(=O)C3CC3)ccc2O[C@H]1CN(C)C,-16%
18,Cc1cc(S(=O)(=O)N2CCOCC2)ccc1OCC(=O)Nc1cccc(C(F)(F)F)c1,-8.26%
19,O=C(CCN1C(=O)c2ccccc2C1=O)C1=NN[C@@H]2C(=O)N(c3ccc(F)cc3)C(=O)[C@H]12,27.5%
20,CCCCNc1nc2c(c(=O)[nH]c(=O)n2C)n1CCOc1ccccc1,-15.8%
21,O=C1C=C(c2ccnc3cc(Cl)ccc23)C[C@@H](c2ccc3c(c2)OCO3)C1,66.7% (active)

row,Compound,inhibition
1,Cn1c(=O)c2c(nc(NCCNC(=O)c3ccco3)n2Cc2ccccc2F)n(C)c1=O,-26.1%
2,CCN(CCO)C(=S)Nc1cc(C(=O)OC)ccc1C(=O)OC,96.9% (active)
3,O=C1/C(=C\c2cccnc2)CN(Cc2ccccc2)C/C1=C\c1cccnc1,99.3% (active)
4,CC(=O)Nc1ccc(S(=O)(=O)N2CCN(C(=O)c3ccccc3F)CC2)cc1,4.91%
5,CCCCNc1nc2c(c(=O)n(C)c(=O)n2C)n1Cc1cccc(OC)c1,73.1% (active)
6,COC(=O)CC(CC(=O)OC)n1cccc1,6.12%
7,COc1cc(Cl)c(C)cc1NC(=O)CN1CCCCCC1,40.6%
8,CC1OC2C(OC1C)N(S(C)(=O)=O)CCN2S(C)(=O)=O (configuration not stated),-7.55%
9,Cc1coc2c1c(C)cc1oc(=O)c(CC(=O)NCC(=O)N[C@H](C(=O)O)C(C)C)c(C)c12,23.9%
10,COc1cccc2cc(C(=O)N(C)C)c(=O)oc12,-0.51%
11,CCCCC(=O)Nc1ccc(C(=O)Nc2cc(C(F)(F)F)ccc2Cl)cc1,5.23%
12,CCCCCCCCCCOC(=O)Cn1c(COc2cccc(OC)c2)[n+](C)c2ccccc21,79.7% (active)
13,CNC(=S)NNC(=O)c1cccn(Cc2ccccc2)c1=O,13.9%
14,C/C(=N/Nc1nc(-c2ccccc2)c(CC(=O)O)s1)c1ccccc1,-23%
15,CCCCN(C(=O)c1ccc(S(=O)(=O)N2CCOCC2)cc1)C1CCS(=O)(=O)C1 (configuration not stated),0.87%
16,COc1ccc(C)cc1NC(=S)N1CCOCC1,1.61%
17,COc1cc(/C=N/NC(=O)c2cc(-c3ccccc3C)nc3ccccc23)cc(OC)c1O,3.09%
18,CCC(C)(C)NC(=O)C(c1ccc(O)cc1)N(Cc1ccco1)C(=O)CCC(=O)Nc1ccccn1 (configuration not stated),-4.35%
19,COCCn1c(CN2CCC(Cc3ccccc3)CC2)nc2c1c(=O)n(C)c(=O)n2C,66.7% (active)
20,CC1(C)CCSC(/C=C/c2ccccc2)=N1,4.7%
21,CC1(C)Cc2c(cnn2-c2cccc(F)c2)C(NC(=O)c2cc[n+]([O-])cc2)C1 (configuration not stated),-1.99%

row,Compound,inhibition
1,COc1ccccc1N1CCN(C(=O)c2cc(=O)c3cc(C)cc(C)c3o2)CC1,56.9% (active)
2,COc1ccc2c(c1)c(=Cc1ccc(N(C)C)cc1)c1cc(-c3ccccc3)[n+](C)n12,71.7% (active)
3,CC(C)(C)c1ccc(C(=O)NCc2ccco2)cc1,-4.01%
4,COCCn1cnnc1SCC(=O)Nc1cccc(S(=O)(=O)N2CCCCC2)c1,-21.3%
5,CCS(=O)(=O)Nc1ccc(C2=NN(S(=O)(=O)c3ccc(F)cc3)C(c3ccco3)C2)cc1 (configuration not stated),1.29%
6,NC(=O)N1CCCC1C(=O)Nc1ccc(Cl)c(Cl)c1 (configuration not stated),1.62%
7,O=C(NCCS(=O)(=O)NCc1ccc(Cl)cc1)c1ccccc1,-12.9%
8,CCN(CC(=O)Nc1cc(Cl)ccc1C)C(=O)CSCc1ccccc1,-4.34%
9,COc1cc(Cl)c(C)cc1NC(=O)CSc1nnc(CN2CCCC2)o1,1.49%
10,CC(C)OCCCNc1ncnc2c1[nH]c1ccc(F)cc12,62% (active)
11,CCOC(=O)c1c(C)[nH]c(C(=O)NCCN2CCOCC2)c1C,17.9%
12,Cc1ccc(-c2c[n+](CC(=O)Nc3ccccc3)c3n2CCC3)cc1,-11.4%
13,O=C1NNC(c2ccccc2)=N/C1=C\c1ccc(Cl)cc1,5.34%
14,COc1ccccc1C(=O)Nc1ccnn1C1CCN(Cc2cnn(C)c2)CC1,8.85%
15,CN(Cc1ccc(CNC[C@H]2O[C@@H](n3cnc4c(N)ncnc43)[C@H](O)[C@@H]2O)o1)S(C)(=O)=O,-0.83%
16,CCn1c(C)cc(=O)cc1-c1ccc(Cl)cc1,8.82%
17,Cc1nn(C(C)(C)C)c(OC(=O)CC(C)C)c1S(=O)(=O)c1ccccc1,12.6%
18,N#CCC(=O)Nc1ccc(C(=O)OCC(=O)Nc2sc3c(c2C#N)CCCC3)cc1,-9.19%
19,CC(C)N(C(=O)CN1CCN(S(=O)(=O)c2ccc(Br)s2)CC1)C(C)C,-1.96%
20,O=C(OC1CCOC1=O)c1ccc(-c2nc3ccccc3s2)s1 (configuration not stated),-21%
